Screening results (PubChem BioAssay)
In the library only some 3.5% were active in any assay of this set; here they are far more common.
MITF inh: MITF inhibitors, primary screen, biochemical, AlphaScreen, human. 650,000 tested, 0.91% active. Microphthalmia-associated transcription factor (Homo sapiens), O75030. inhibition, % at 2.6 µM. AlphaScreen MITF homodimerization, bead proximity signal; in the data active means inhibition above about 50%
GPR151 ag: activators of human GPR151, primary screen, cell-based, PathHunter beta-arrestin, luminescence. activation, % at 11.2 µM. AID 1508602, 2020. G-protein coupled receptor 151 (Homo sapiens), Q8TDV0. PathHunter beta-arrestin GPR151 cells. 650,000 tested, 1% active; in the data active means activation above about 4.9%
FBW7 activator: FBW7 E3 ligase activators, primary screen, biochemical, AlphaScreen, human | F-box/WD repeat-containing protein 7 (Homo sapiens), Q969H0 | AlphaScreen FBW7–phospho-cyclin E peptide binding, activator screen | normalized activity (activation), % at 26.1 µM | 650,000 tested, 0.13% active | AID 1259310, 2017; in the data active means normalized activity above about 1.9%;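 further: purified mutant Fbw7 with reduced substrate affinity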
TEAD-YAP block: TEAD-YAP interaction inhibition, primary screen, TEAD-YAP interaction inhibitor project, luminescence, HEK-TIYL cells; TEAD-Gal4/YAP UAS-luciferase luminescence; inhibition, % at 9.12 µM; 640,000 tested, 1.4% active; in the data active means inhibition above about 32%
GPR151 conf act: GPR151 activators, triplicate retest, confirmation, cell-based, PathHunter beta-arrestin, luminescence; shares compounds with GPR151 ag; GPR151 PathHunter beta-arrestin cells, 90 min; % of EA-reagent control over plate median; activation, % at 11.2 µM; 6,700 tested, under 10 active; AID 1508609, 2020;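 active means mean percent activation across replicates above the confirmation screen cutoff of 4.91%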
GPR119 ag: GPR119 activators in beta-arrestin cells, counter-screen for GPR151 activator project, cell-based, PathHunter beta-arrestin, luminescence, triplicate; shares compounds with GPR151 ag; 90 min; 0 = compound-well median, 100 = enzyme-acceptor control; activation, % at 11.2 µM; 6,700 tested, 0.3% active; AID 1508611, 2020;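 active means mean percent activation in the counterscreen above 29.09%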;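 further: counterscreen on off-target GPR119 to flag nonselective hits from the GPR151 activator screen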
Target sequence (Q8TDV5 whole entry, looked up): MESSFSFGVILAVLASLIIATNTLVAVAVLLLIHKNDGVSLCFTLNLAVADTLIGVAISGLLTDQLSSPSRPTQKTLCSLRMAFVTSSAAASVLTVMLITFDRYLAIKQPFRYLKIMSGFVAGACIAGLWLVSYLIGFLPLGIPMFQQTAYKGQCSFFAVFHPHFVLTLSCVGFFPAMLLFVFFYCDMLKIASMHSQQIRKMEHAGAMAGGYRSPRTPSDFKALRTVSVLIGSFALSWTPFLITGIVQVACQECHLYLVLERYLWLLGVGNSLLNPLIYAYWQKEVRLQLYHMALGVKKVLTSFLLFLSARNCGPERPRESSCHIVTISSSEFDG
Each line names hits and unclear results; the compound was inactive in the other large screens (follow-up assays come after a bar, where shown); ! = not active in a repeat.

CC1(C)CC(=O)N(CC(=O)N2CCCCC2)c2ccccc2S1	GPR151 ag 5.7 | GPR151 conf act inactive | GPR119 ag inactive
Cc1ccc(OCC(=O)Nc2ccc3oc(=O)ccc3c2)c(C)c1	GPR151 ag 5.5 | GPR151 conf act inactive | GPR119 ag inactive
O=C(CCNc1c(N2CCCC2)c(=O)c1=O)NC1CCCCCC1	GPR151 ag 7.2 | GPR151 conf act inactive | GPR119 ag inactive
COc1ccc(-c2[nH]ncc2CN[C@@H]2C[C@@H](C(=O)NC(C)C)N(Cc3ccccc3)C2)cc1	GPR151 ag 5.7 | GPR151 conf act inactive | GPR119 ag inactive
CCOC(=O)C1CCN(C(=O)COc2ccc(C)cc2)CC1	none
COc1ccc(CCNC(=O)C2CC2c2ccccc2)cc1 (stereo not drawn)	none
COc1ccc(Nc2cc(-c3ccccc3F)nc(C)n2)cc1	none
CC1Cc2ccccc2N1C(=O)CSc1nnc(-c2ccccc2)n1C (stereo not drawn)	none
COCCNC(=O)c1ccc2c(=O)n(Cc3ccco3)c(SCC(=O)N3CCN(c4ccccc4)CC3)nc2c1	none
O=C(CCN1C(=O)c2ccccc2C1=O)Nc1cc([N+](=O)[O-])ccc1O	GPR151 ag 5.8 | GPR151 conf act inactive | GPR119 ag inactive
CCN1C(=O)/C(=C/c2cc(C)n(C3CCCC3)c2C)C(=O)NC1=S	GPR151 ag 6.3 | GPR151 conf act inactive | GPR119 ag inactive
CC(=O)Nc1cc(-c2ccnc(N)n2)ccc1NC(=O)COc1cccc(C)c1	none
CN1CCN(c2c(F)cc3c(=O)c(C(=O)O)cn(CCF)c3c2F)CC1	GPR151 ag 6.3! | GPR151 conf act inactive | GPR119 ag inactive
O=[N+]([O-])c1cccc(S(=O)(=O)NCc2ccc(F)cc2)c1	GPR151 ag 9.0 | GPR151 conf act inactive | GPR119 ag inactive
CCNC(=O)NC(=O)C(C)OC(=O)c1cccc(S(=O)(=O)NC)c1 (stereo not drawn)	none
CCC(C)C(NC(=O)c1ccccc1NC(=O)c1ccccc1)C(=O)N1CCOCC1 (stereo not drawn)	GPR151 ag 9.8 | GPR151 conf act inactive | GPR119 ag inactive
Cc1ccc(OCC(=O)Nc2ccc(Br)cn2)c(C)c1	GPR151 ag 8.3 | GPR151 conf act inactive | GPR119 ag inactive
CNC(=O)C(=O)NCC1OCCN1S(=O)(=O)c1ccccc1 (stereo not drawn)	none
CCOC(=O)C1=C(C)NC2=C(C(=O)CCC2)C1c1cc2c(cc1[N+](=O)[O-])OCO2 (stereo not drawn)	none
COc1cccc(C(=O)/C=C/c2ccccc2OC)c1	GPR151 ag 7.1 | GPR151 conf act inactive | GPR119 ag inactive
Clc1ccc(OCCOCCn2ccnc2)cc1Cl	none
COc1ccccc1-c1nnc2sc(-c3ccc4c(c3)OCCO4)nn12	GPR151 ag 5.7, TEAD-YAP block 52.8 | GPR151 conf act inactive | GPR119 ag inactive
O=C(Nc1ccc(Cl)c(Cl)c1)c1ccc(F)c(S(=O)(=O)NCc2ccco2)c1	none
Cc1ccc(N2C(=O)NC(=O)/C(=C\c3ccc(OCC(=O)O)cc3)C2=O)cc1C	none
O=C(Oc1ccc([N+](=O)[O-])cc1)c1cccs1	none
COc1ccc(/C=C2\C(=O)N(c3cccc(C(=O)O)c3)N=C2C)cc1OC	none
CC(C)CCn1nnnc1CN1CCN(Cc2ccc3c(c2)OCO3)CC1	none
COc1ccc(OCCCCCNCCO)cc1	none
CCCCN(C)S(=O)(=O)c1cc2c(cc1C)N(C(C)=O)CCO2	GPR151 ag 6.2 | GPR151 conf act inactive | GPR119 ag inactive
Cc1ccc(-c2[nH]ncc2CN(CCO)Cc2cccs2)cc1C	none
COc1ccc(CCNC(=O)CCn2c(SCC(=O)Nc3cc(C)on3)nc3ccccc3c2=O)cc1OC	GPR151 ag 4.9 | GPR151 conf act inactive | GPR119 ag inactive
COc1cccc(CN2CCc3nnc(CCNC(=O)C4CCCO4)n3CC2)c1 (stereo not drawn)	GPR151 ag 6.3 | GPR151 conf act inactive | GPR119 ag inactive
C/C(CC(=O)Nc1ccccc1Cl)=N\NC(=O)c1ccncc1	GPR151 ag 9.1 | GPR151 conf act inactive | GPR119 ag inactive
